According to PubChem BioAssay (NCI):
This is part of a sample that, as a whole, favours compounds with a hit. Of some 83,000 tested, about 20% had one in any assay.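 Activity criterion: percent growth below 10, measured after cells in 96-well plates were exposed to a single compound concentration for 48 hours.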 Unmarked numbers belong to inactive results. Calls of active or inactive are those of the source.

What was measured:
Assay in all cases: NCI-60 one-dose screen, 48 h (100 = growth as untreated, 0 = no growth, -100 = all killed)
Conditions in all cases: 10 µM unless noted
[1] = system: K-562 leukemia
[2] = system: MALME-3M melanoma
[3] = system: MDA-MB-231 breast
[4] = system: SF-268 CNS
[5] = system: SF-295 CNS
[6] = system: SF-539 CNS
[7] = system: UACC-257 melanoma
[8] = system: M14 melanoma
[9] = system: HCT-15 colon
[10] = system: HT29 colon
[11] = system: SNB-75 CNS
[12] = system: SNB-19 CNS
[13] = system: U251 CNS
[14] = system: PC-3 prostate
[15] = system: SK-MEL-5 melanoma
[16] = system: UACC-62 melanoma
[17] = system: LOX IMVI melanoma
[18] = system: SK-MEL-28 melanoma
[19] = system: RXF 393 renal

Compound | growth [1] | growth [2] | growth [3] | growth [4] [%] | growth [5] | growth [6] | growth [7] [%] | growth [8] | growth [9] | growth [10] | growth [11] | growth [12] [%] | growth [13] | growth [14] | growth [15] | growth [16] | growth [17] | growth [18] [%] | growth [19] [%]
O=C(NCCCl)NCCN1c2nc3ccccc3cc2Sc2cc3ccccc3nc21 | 21.5% | 60.4% | 39.5% | 44.2 | 409% | 38.3% | 65.8 | 69.2% | 51.9% | 36.2% | -5.93% (active) | 63.9 | 34.8% | 25.3% | 9.61% (active) | 47.4% | 49.7% | 86.4 | 
CCOC(=O)c1sc(NC(=O)COc2cccc(/C=C3\CCc4cc(OC)ccc4C3=O)c2)nc1C | 5.6% (active) | 77.1% | 89.2% | 69.4 | 90.3% | 26.4% | 84.2 | 89% | 56.5% | 39.6% | 99.3% | 58.4 | 41.1% | 48.9% | 44.1% | 60.8% | 48.8% | 103 | 
COc1ccc(C(=O)COc2cccc(/C=C3\COc4ccc5ccccc5c4C3=O)c2)cc1 | 47.8% | 72% | 53.7% | 83.8 | 107% | 16% | 79.4 | 91.2% | 88.6% | 60.8% | -6.64% (active) | 66.9 | 68.3% | 48.2% | 67.6% | 74.5% | 57.6% | 106 | 
COc1ccc2c(c1)C(=Nc1cc(OC)c(OC)c(OC)c1)C(=O)N2 | 102% | 90.8% | 103% | 98 | 171% | 103% | 102 | 101% | 100% | 115% | 104% | 113 | 93% | 77.5% | 114% | 88.8% | 81.6% | 90.2 | 
COc1ccc(Cl)cc1Nc1nc(C(F)(F)F)ccc1C(=O)N/N=C/c1c(Cl)cccc1Cl | 33.8% | 69.3% | 46.3% | 65 | 13.8% | 20.6% | 60.9 | 71.3% | 30.6% | 52.1% | 63.5% | 55.5 | 29.1% | 48.5% | 13.4% | 52.9% | 32.3% | 62.2 | 
CC(=O)Nc1ccc(C(=O)COc2ccc(/C=C3\CCc4ccccc4C3=O)cc2)cc1 | 80.4% |  | 103% | 93.6 | 104% | 115% | 98.9 | 115% | 102% | 104% | 116% | 106 | 98.6% | 88.8% | 98% | 99.7% | 99.9% | 122 | 
CCOC(=O)c1sc(NC(=O)COc2ccc(/C=C3\CCc4cc(OC)ccc4C3=O)cc2)nc1C | 71.7% |  | 94.1% | 80.1 | 118% | 95.1% | 93.7 | 106% | 102% | 85.8% | 105% | 96.1 | 91.2% | 79.5% | 96.6% | 95.2% | -88.1% (active) | 118 | 
Cc1cc(Cl)ccc1Nc1nc(C(F)(F)F)ccc1C(=O)N/N=C/c1ccc(Cl)cc1 | 5.71% (active) | -0.888% (active) | -22.5% (active) | 10.4 | -41.8% (active) | 0.0279% (active) | 16.6 | 0.962% (active) | 5.02% (active) | 3.44% (active) | -21.9% (active) | 14.6 | 2.95% (active) | -2.59% (active) | -13.8% (active) | -0.152% (active) | 0.0613% (active) | 20.9 | 
O=C(N/N=C/c1cccc(O)c1)c1ccc(C(F)(F)F)nc1Nc1cccc(C(F)(F)F)c1 | 5.13% (active) | 1.33% (active) | -26.8% (active) | 17.6 | -39.3% (active) | 7.23% (active) | 19.6 | 35.7% | 11.5% | 7.96% (active) | -5.22% (active) | 26.2 | 2.76% (active) | -8.91% (active) | 8.39% (active) | 0.893% (active) | -18.2% (active) | 24.7 | 
COc1ccc(CCN2C(=O)CCC3=C2CCCC3=O)cc1OC | 106% | 91.7% | 89.9% | 136 | 112% | 103% |  | 99.1% | 97.6% | 108% | 82.3% | 100 |  | 96.6% | 99.1% | 105% |  | 108 | 113
COc1ccc(CNC(=O)c2c(C)n([O-])c3ccc(OC)cc3[n+]2=O)cc1 | 90.8% | 98.6% | 111% | 103 | 239% | 118% | 109 | 107% | 103% | 93.2% | 99.1% | 97.8 | 96.3% | 80.5% |  | 94.9% | 101% | 108 | 
O=C(COc1cccc(/C=C2\Oc3ccc4ccccc4c3C2=O)c1)c1ccc([N+](=O)[O-])cc1 | 67.3% | 67.2% | 83.3% | 85.6 | 117% | 46.5% | 102 | 79.4% | 89.5% | 96.5% | 81.4% | 100 | 94.5% | 75.6% | 87.2% | 81.1% | -30.3% (active) | 124 | 
CCCCN1c2nc3ccccc3cc2Sc2cc3ccccc3nc21 | 99.4% | 117% | 76.4% | 91.7 | 768% | 100% | 104 | 103% | 94.9% | 95.2% | 107% | 107 | 109% | 78.6% | 82.1% | 91.7% | 103% | 116 | 
CC(=O)Nc1cc(C(c2ccccc2)c2ccccc2)cc(C(c2ccccc2)c2ccccc2)c1C | 35.3% | 75.2% | 69.8% | 53.5 | 54.9% | 77.3% | 64.8 | 79.2% | 50.5% | 47.8% | 34.2% | 71.4 | 46.8% | 15.4% | 45.6% | 50% | 53% | 56.8 | 
CC(=O)Nc1ccc(C(=O)COc2cccc(/C=C3\CCc4ccccc4C3=O)c2)cc1 | 36.8% | 19.6% | 90% | 90.1 | 486% | 96.7% | 89.8 | 104% | 89% | 101% | 78.7% | 94.1 | 83.4% | 76.1% | 64.4% | 83.6% | 71.5% | 109 | 
c1ccc2nc(N/N=C3\CCCCC3C3CCCCC3)ccc2c1 (stereo unspecified) | 12.3% | 46.6% | 60.8% | 66.8 | 25.9% | 58.8% | 72.1 | 72.1% | 33.5% | 26.6% | 70.2% | 76 | 41.6% | 14% | 39.7% | 50.8% | 23.4% | 62.6 | 
COc1ccc(CNC(=O)c2c(C)n([O-])c3ccccc3[n+]2=O)cc1 | 94.9% | 153% | 103% | 99.7 | 111% | 112% | 90.4 | 104% | 103% | 102% | 79.9% | 97.7 | 97.3% | 86.3% | 76.6% | 96.8% | 96.8% | 104 | 
